Measured values: PubChem BioAssay (NCI)
The panel holds about 83,000 compounds, 20% with a hit somewhere; the sample as a whole holds those more often.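 In brief: 96-well plates, 48 h treatment, single concentration, percent growth endpoint.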 A number with no mark means an inactive call. Activity calls are given as the source filed them. How the source made its calls: active means growth percent below 10; inactive means the rest.

Columns and labels:
Assay in all cases: NCI-60 one-dose screen, 48 h (100 = growth as untreated, 0 = no growth, -100 = all killed)
Conditions in all cases: 10 µM unless noted
[1] = system: SK-MEL-2 melanoma
[2] = system: SN12C renal
[3] = system: UO-31 renal
[4] = system: TK-10 renal
[5] = system: CAKI-1 renal
[6] = system: A498 renal
[7] = system: CCRF-CEM leukemia
[8] = system: MOLT-4 leukemia
[9] = system: SR leukemia
[10] = system: RPMI-8226 leukemia
[11] = system: OVCAR-8 ovarian
[12] = system: OVCAR-5 ovarian
[13] = system: OVCAR-4 ovarian
[14] = system: SK-OV-3 ovarian
[15] = system: IGROV1 ovarian
[16] = system: OVCAR-3 ovarian
[17] = system: HS 578T breast
[18] = system: NCI/ADR-RES ovarian
[19] = system: ACHN renal

## Cc1cccc(Oc2ccc(Nc3ncnc4ccc(NC(=O)CNCCO)cc34)cc2Cl)c1
[1]
  growth: 87.8%
[2]
  growth: 39.4%
[3]
  growth: 41%
[4]
  growth: 39.8%
[5]
  growth: 52.9%
[6]
  growth: 49.7%
[7]
  growth: 72.3%
[8]
  growth: 62%
[9]
  growth: 5.67% (active)
[10]
  growth: 71.7%
[11]
  growth: 66.7%
[12]
  growth: 78.8%
[13]
  growth: 67.7%
[14]
  growth: 10.8%
[15]
  growth: 9.02% (active)
[16]
  growth: 49.7%
[17]
  growth: 83.5%
[18]
  growth: 76.1%

## CC(N)C(=O)NNc1n[nH]c(=S)n1N (stereo not drawn)
[1]
  growth: 105%
[2]
  growth: 102%
[3]
  growth: 83%
[4]
  growth: 108%
[19]
  growth: 108%
[5]
  growth: 93.9%
[6]
  growth: 94.8%
[7]
  growth: 102%
[8]
  growth: 107%
[9]
  growth: 103%
[10]
  growth: 104%
[11]
  growth: 100%
[13]
  growth: 105%
[14]
  growth: 109%
[15]
  growth: 98.8%
[16]
  growth: 97.6%
[17]
  growth: 88.2%
[18]
  growth: 99.9%

## C=Cc1cc[n+](CCCCCCCCCCCC)cc1
[1]
  growth: 150%
[2]
  growth: 101%
[3]
  growth: 94%
[4]
  growth: 137%
[19]
  growth: 108%
[5]
  growth: 103%
[6]
  growth: 94.9%
[7]
  growth: 87.9%
[8]
  growth: 94.7%
[9]
  growth: 97.2%
[10]
  growth: 104%
[11]
  growth: 112%
[12]
  growth: 108%
[13]
  growth: 133%
[14]
  growth: 144%
[15]
  growth: 104%
[17]
  growth: 108%
[18]
  growth: 106%

## CCOC(=O)c1c(O)cc(-c2ccccc2)cc1-c1sc(N(C)Cc2ccccc2)nc1Cl
[1]
  growth: 101%
[2]
  growth: 97.3%
[3]
  growth: 96.8%
[4]
  growth: 108%
[19]
  growth: 97.2%
[5]
  growth: 87.9%
[6]
  growth: 108%
[7]
  growth: 96.3%
[8]
  growth: 94.4%
[9]
  growth: 93.4%
[10]
  growth: 95.2%
[11]
  growth: 97.8%
[12]
  growth: 89.4%
[13]
  growth: 102%
[14]
  growth: 95.7%
[15]
  growth: 108%
[16]
  growth: 106%
[17]
  growth: 88.6%
[18]
  growth: 102%

## Cc1ccc2[nH]c(=S)n(-c3ccc(S(=O)(=O)Nc4ccc(Cl)nn4)cc3)c(=O)c2c1
[1]
  growth: 106%
[2]
  growth: 96.9%
[3]
  growth: 85.2%
[4]
  growth: 100%
[19]
  growth: 104%
[5]
  growth: 90.6%
[6]
  growth: 92.1%
[7]
  growth: 100%
[8]
  growth: 100%
[9]
  growth: 94.2%
[10]
  growth: 103%
[11]
  growth: 97.7%
[12]
  growth: 103%
[13]
  growth: 110%
[14]
  growth: 108%
[15]
  growth: 105%
[16]
  growth: 108%
[17]
  growth: 94.4%
[18]
  growth: 103%

## O=C(CCN1CCCC1)Nc1ccc2c(NCc3ccc(F)cc3)c3ccccc3nc2c1
[1]
  growth: -5.55% (active)
[2]
  growth: -2.56% (active)
[3]
  growth: 1.44% (active)
[4]
  growth: -3.79% (active)
[19]
  growth: 5.75% (active)
[5]
  growth: 3.81% (active)
[7]
  growth: -15.2% (active)
[8]
  growth: -19.8% (active)
[9]
  growth: -13.2% (active)
[10]
  growth: -34.8% (active)
[11]
  growth: 2.58% (active)
[12]
  growth: 2.2% (active)
[13]
  growth: -30.9% (active)
[14]
  growth: -5.63% (active)
[15]
  growth: -2.1% (active)
[16]
  growth: -46.5% (active)
[17]
  growth: -9.73% (active)
[18]
  growth: 70.3%

## C=C1C(=O)O[C@H]2[C@H]1CC/C(CNC(=O)/C=C/c1ccccc1F)=C\CC[C@@]1(C)O[C@@H]21
[1]
  growth: 54.7%
[2]
  growth: 8.82% (active)
[3]
  growth: -95.9% (active)
[4]
  growth: -29% (active)
[19]
  growth: -65.6% (active)
[5]
  growth: -84.4% (active)
[7]
  growth: -0.259% (active)
[8]
  growth: -12% (active)
[9]
  growth: 8.95% (active)
[10]
  growth: -2.96% (active)
[11]
  growth: 4.58% (active)
[12]
  growth: 27.7%
[13]
  growth: 9.27% (active)
[14]
  growth: 96.6%
[15]
  growth: 15%
[16]
  growth: -62.7% (active)
[17]
  growth: 58.2%
[18]
  growth: 77.7%

## CCN(CC)CCSCCCNc1c(C)cnc2cc(Cl)ccc12
[1]
  growth: 143%
[2]
  growth: 82.7%
[3]
  growth: 54.9%
[4]
  growth: 118%
[19]
  growth: 94.6%
[5]
  growth: 90.5%
[6]
  growth: 71.4%
[7]
  growth: 80.6%
[8]
  growth: 70.4%
[9]
  growth: 30.9%
[10]
  growth: 83%
[11]
  growth: 93.2%
[12]
  growth: 98.4%
[13]
  growth: 86%
[14]
  growth: 108%
[15]
  growth: 85.4%
[16]
  growth: 82.5%
[17]
  growth: 102%
[18]
  growth: 82.5%

## C1=C2CNCC3=Cc4ccc5ccccc5c4OC23Oc2c1ccc1ccccc21
[1]
  growth: 51.9%
[2]
  growth: 63.2%
[3]
  growth: 36.3%
[4]
  growth: 89.7%
[19]
  growth: 37.2%
[5]
  growth: 31.1%
[7]
  growth: 43.3%
[8]
  growth: 45.8%
[10]
  growth: 70.5%
[11]
  growth: 53.9%
[12]
  growth: 70%
[15]
  growth: 39.9%
[16]
  growth: -19.1% (active)
[17]
  growth: 52.5%
[18]
  growth: -21.4% (active)

## NC(=S)N/N=C/c1ccc(OC(=O)COc2cc(Cl)c(Cl)cc2Cl)cn1
[1]
  growth: 59.1%
[2]
  growth: 43.9%
[3]
  growth: 22.1%
[4]
  growth: 92.5%
[19]
  growth: 18.4%
[7]
  growth: 40.7%
[8]
  growth: 31.3%
[9]
  growth: 1.38% (active)
[10]
  growth: 76.4%
[11]
  growth: 26.1%
[12]
  growth: 115%
[14]
  growth: 99.5%
[15]
  growth: 63.8%
[16]
  growth: 59.2%
[17]
  growth: 114%
[18]
  growth: 26.9%
